Source: PubChem
The list is not random: actives were taken first. Their share in the collection is about 10%.
GLS inh: qHTS for Inhibitors of Glutaminase (GLS) | Potency, µM (series often up to 45.5 µM), without a hit: top-dose activity change, negative = inhibition, actives largely listed as inhibitors | Glutaminase kidney isoform, mitochondrial (Homo sapiens), O94925 | 0.21% of 410,000 active | GLS enzymatic activity, qHTS titration; also: % is scaled to controls: 0 for no effect and ±100 for the full control effect
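Assay buffer: 45 mM KH2PO4 pH 8.2, 0.02% Tween-20. hKGA acts on L-glutamine (1 mM solution added); product glutamate is reported by an oxidase/peroxidase Amplex Red coupling, with fluorescence taken at baseline and 30 min.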
JMJD2A Tudor: qHTS Assay for Inhibitors of JMJD2A-Tudor Domain | 4.4% of 390,000 active | AID 504339, 2011 | Lysine-specific demethylase 4A (Homo sapiens), O75164 | Potency, µM (doses to about 114 µM), without a hit: at the top dose activity change, negative = inhibition, most hits filed as inhibitors | AlphaScreen JMJD2A-Tudor / H3K4me3 peptide binding; also: % is scaled to controls: 0 for no effect and ±100 for the full control effect; nearly all actives have a fitted effect of over 50% in size
HP1b chromo inh: HTS for Inhibitors of HP1-beta Chromodomain Interactions with Methylated Histone Tails | Potency, µM (top dose mostly 114 µM), for inactives: at the top dose activity change, negative = inhibition, most hits filed as inhibitors | 0.56% of 390,000 active | AlphaScreen HP1-beta / biotin-H3K9me3 peptide binding | Chromobox protein homolog 1 (Homo sapiens), P83916; also: nearly all actives have a fitted effect of over 70% in size
Target sequence (P83916 whole entry, looked up): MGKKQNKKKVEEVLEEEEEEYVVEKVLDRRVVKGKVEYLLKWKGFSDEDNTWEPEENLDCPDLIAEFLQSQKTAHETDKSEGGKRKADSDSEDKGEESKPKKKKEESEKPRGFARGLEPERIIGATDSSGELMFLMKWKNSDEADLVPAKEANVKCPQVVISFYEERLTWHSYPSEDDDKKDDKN
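HP1-beta protein (50 nM final) preincubated 30 min at room temperature with biotinylated H3(1-18)K9me3 peptide (50 nM) in PBS pH 7.4, 0.01% Tween-20, then compound added for 30 min. AlphaScreen streptavidin donor/nickel chelate acceptor beads (10 ug/mL final), 30 min dark, luminescence read.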
BAZ2B block: qHTS Assay for Inhibitors of BAZ2B; Bromodomain adjacent to zinc finger domain protein 2B (Homo sapiens), Q9UIF8; AlphaScreen BAZ2B-H3K14Ac peptide displacement; Potency, µM (titrated, usually from 114 µM), inactives show at the highest dose activity change, negative = inhibition, most hits filed as inhibitors; 4.4% of 360,000 active; AID 504333, 2011; also: % is scaled to controls: 0 for no effect and ±100 for the full control effect; nearly all actives have a fitted effect of over 60% in size
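BAZ2B (50 nM) with biotin-H3(5-23)K14Ac peptide (50 nM) in PBS pH 7.4, 0.01% Tween-20, preformed 30 min, then compound 30 min at room temperature; top concentration 110uM. AlphaScreen streptavidin donor/nickel chelate acceptor beads (10 ug/mL final), 20 min dark, signal read.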
G9a inh: qHTS Assay for Inhibitors of Histone Lysine Methyltransferase G9a; Histone-lysine N-methyltransferase EHMT2 (Homo sapiens), Q96KQ7; AID 504332, 2011; 8.8% of 350,000 active; Potency, µM (titrated, usually from 102 µM), for inactives: at the top dose activity, negative = inhibition, most hits filed as inhibitors; G9a H3K9 monomethylation, AlphaScreen, 2 h; also: % is scaled to controls: 0 for no effect and ±100 for the full control effect; nearly all actives have a fitted effect of over 75% in size
Target sequence (Q96KQ7 913-1193 limits assumed): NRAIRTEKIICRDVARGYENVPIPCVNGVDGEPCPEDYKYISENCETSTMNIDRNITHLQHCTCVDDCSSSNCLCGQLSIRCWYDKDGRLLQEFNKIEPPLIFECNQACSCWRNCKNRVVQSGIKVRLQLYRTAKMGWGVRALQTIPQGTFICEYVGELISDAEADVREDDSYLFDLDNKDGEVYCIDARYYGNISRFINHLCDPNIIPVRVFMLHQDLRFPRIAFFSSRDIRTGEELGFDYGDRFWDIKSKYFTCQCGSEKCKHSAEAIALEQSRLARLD
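AlphaScreen read-out: biotin-H3K9 peptide (500 nM) methylation by 20 nM enzyme with 20 uM SAM, 2 h at room temperature after 15 min compound preincubation; anti-monomethyl H3K9 antibody plus donor/acceptor beads, 10 min dark.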
Numbers without * were called inactive; ? = inconclusive; . = not tested or not shown; [ ] = remark or other dose. Calls follow the shape of the dose curve; as a rule, active = well fitted curve in the direction sought with a large enough effect; inconclusive = small, poorly fitted or top-dose-only effect, or another doubt; inactive = no such curve, though single readings can be large; an effect the other way counts as inactive or inconclusive. Potency is read from the fitted curve at half-maximal effect.

SMILES	GLS inh	JMJD2A Tudor	HP1b chromo inh	BAZ2B block	G9a inh
COCCn1nnnc1C(c1ccc(OC)cc1)N1CCC(C)CC1 (stereo unspecified)	8%	-9%	18%	?	-29%[12.7 µM]
COc1cc2cc(NC(C)=O)cc(NCc3ccccc3)c2cc1OC	-6%	?	-2%	45µM*	?
COc1ccccc1CNC(=O)C/C(C)=N/NC(=O)COc1ccc(C)cc1Br	14%	1%	27%	0%	27%
O=[N+]([O-])c1ccc(/C=N/N=C/c2ccc([N+](=O)[O-])o2)o1	62%	-23%	10%	-35%	?
CCCCOC(=O)Nc1ccc(C(C)C)cc1	11%	108%	151%	114%	23%[59 µM]
CNS(=O)(=O)c1cccc(C(=O)OC2CCCCC2=O)c1 (stereo unspecified)	3%	-2%	14%	-1%	13µM*
COc1cc(CNCCc2c[nH]c3ccccc23)ccc1OCc1ccc(F)cc1	27%	?	?	50µM*	?
CC1=C(C(=O)OCC(C)C)C2(O)C(=O)c3ccccc3C2(O)N1 (stereo unspecified)	10%	-8%	24%	10%	-3%[59 µM]
CN(C)CCCNS(=O)(=O)c1ccc(N2CCN(Cc3ccc4c(c3)OCO4)CC2)c([N+](=O)[O-])c1	6%	5.6µM*	22µM*	22µM*	10µM*
CC(C)=C1SC(N2CCN(c3ccc(Cl)cc3)CC2)=NC1=O	6%	-8%	4%	-19%	-8%[59 µM]
O=[N+]([O-])c1cccc(S(=O)(=O)c2ccc(NCCO)c([N+](=O)[O-])c2)c1	?	14µM*	?	-28%	-29%
CCCc1cc(=O)oc2cc(C)cc(OC(C)C(=O)NCCN3CCOCC3)c12 (stereo unspecified)	3%	-11%	45%	-17%	18%
CCc1nc2ccc(C(=O)NCc3ccc4c(c3)OCO4)cn2c1N(CC)CCN(C)C	6%	.	.	.	.
COc1ccc(CN(C)CCc2ccccn2)cc1OC	-3%	35µM*	-46%	32µM*	3.2µM*
Fc1ccc(/C=N/n2cnn(Cc3ccccc3Cl)c2=S)cc1	-25%	27%	-5%	26%	20µM*
COc1ccccc1CNc1ncncc1-c1ccc2c(c1)OCO2	.	.	.	.	11%[0.501 µM]
CN1C=CC(=C[N+](=O)[O-])N(C)C1=O	2%	.	.	.	.
COc1ccc(-n2c(CN3CCN(c4ccccc4)CC3)nc3ccc([N+](=O)[O-])cc3c2=O)c(OC)c1	7%	?	?	-38%	40µM*
Cc1cc(C)c(CSc2ncc(-c3ccc([N+](=O)[O-])cc3)[nH]2)c(C)c1	4%	?	?	10µM*	?
O=C(NCc1ccc(F)cc1)C(Cc1ccccc1)NS(=O)(=O)c1cccs1 (stereo unspecified)	?	-8%	16%	-1%	-2%
COc1ccccc1CNC(=O)CS(=O)Cc1nc(-c2ccccc2C)oc1C (stereo unspecified)	6%	-23%	13%	-25%	79µM*
OCC1O[C@H](OC2C(CO)O[C@@](O)(CO)C2O)C(O)C(O)C1O (stereo partly specified)	-3%	.	.	.	-12%[2.33 µM]
COc1ccc(C(=S)N2CCOCC2)cc1OC(=O)c1ccc([N+](=O)[O-])cc1[N+](=O)[O-]	-5%	-30%	?	?	40µM*
O=C(NNC(=S)Nc1ccccc1)c1ccncc1	19%	-4%	12%	-8%	?
CN(CC(=O)Nc1ccc(Cl)c(C(F)(F)F)c1)Cc1cc(=O)n2ccsc2n1	-17%	-3%	42%	-6%	-27%
SMILES	GLS inh	JMJD2A Tudor	HP1b chromo inh	BAZ2B block	G9a inh
CSC1=N/C(=C\c2c(F)cccc2Cl)C(=O)S1	6%	-15%	23%	-39%	?
O=c1[nH]c2ccc(NS(=O)(=O)c3ccc(F)c(Cl)c3)cc2[nH]1	-12%	?	-3%	-3%	?
COc1ccc(NC2=C(C)C(=O)CC2)cc1	-3%	3%	41%	56µM*	2%[2.33 µM]
Cc1cc(NC(=O)CN2CCC(C)CC2)no1	0%	5µM*	?	.	3.5µM*
O=C1CC(=O)Nc2cc(S(=O)(=O)N3CCN(c4ccc([N+](=O)[O-])cc4)CC3)ccc2N1	-4%	29%	44%	50µM*	13µM*
CC1CCCN(S(=O)(=O)c2ccc3[nH]c4c(c3c2)CCCC4)C1 (stereo unspecified)	-12%	?	?	25µM*	.
CCOCCOC(=O)CCSc1n[nH]c(=O)[nH]c1=O	4%	-11%	27%	-4%	50µM*
CC(=O)c1cccc(NC(=O)Nc2ccc3c(c2)N(C)C(=O)CS3)c1	8%	-29%	5%	-2%	0%[12.7 µM]
COc1ccc(-c2oc3ncnc(NCCCN(C)C)c3c2-c2ccc(OC)cc2)cc1	6%	?	15%	-20%	-7%
O=C(Cn1c(=O)n(Cc2ccco2)c(=O)c2c3c(sc21)CCCCC3)Nc1ccccc1	-8%	32µM*	-29%	50µM*	.
CC1=NN(c2ccccc2)C(=O)/C1=C\c1cc(C)n(-c2cccnc2)c1C	7%	-12%	11%	?	-45%
Brc1cc2c(cc1C1Nc3ccccc3C3C=CCC31)OCO2 (stereo unspecified)	3%	-23%	19%	-34%	42%[59 µM]
CC(C)c1ccc(Nc2c(-c3ccccn3)nc3ccccn23)cc1	11%	32µM*	?	22µM*	?
CC(C)(C)c1nc(CN2CCOCC2)cc(CN2CCOCC2)c1O	-2%	32µM*	14%	-32%	-8%[12.7 µM]
CCc1cc(C(=O)Nc2ccc(S(=O)(=O)NC3=NCCCCC3)cc2)sc1C	7%	-30%	-11%	-24%	40µM*
CCCOc1ccc(C(=O)Nc2cc3c(cc2N2CCCCC2)n(C)c(=O)n3C)cc1	3%	-27%	-5%	-31%	-34%[59 µM]
CC1(C)Cc2nc3sc4c(N5CCCC5)nnnc4c3cc2CO1	.	.	.	-22%	21%
Cc1ccc(CNC(=O)CCS(=O)(=O)c2ccc3c(c2)CC(C)N3C(=O)C2CC2)cc1 (stereo unspecified)	4%	-1%	24%	-13%[57.1 µM]	12%
CCSc1ccc([C@@H]2[C@H]3C(=O)N(CC)C(=O)[C@H]3[C@]3(C(=O)OC)CCCCN23)cc1OC	-9%	-26%	34%	.	.
O=C(Nc1ccc(Cl)cc1C(F)(F)F)C(Sc1cccc[n+]1[O-])c1ccccc1 (stereo unspecified)	6%	-11%	26%	?	.
Cc1ccc(NNC(=O)Nc2ccc(Cl)cc2)nn1	13%	79µM*	?	-23%	4µM*
CCc1ccccc1N(C)C(=O)c1nn(-c2ccc(OC)cc2)c(=O)c2c1c1ccccc1n2C	-8%	2%	36%	.	-4%[59 µM]
